# Data as given in the supplement of paper PMC6555819.
# How the values were obtained:
# Assay in all cases: PBM binding z-score (relative to random genomic background probes); higher = stronger binding; sequences stand for … in GC…GCGATTGACAGCGTAGAATGAAGG
# [1] = tested on: RARb homodimer (NR concentration 270 nM)
# Procedure, shortened: (§1)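 Ligand-free nuclear receptor dimers were bound for 1 h to custom Agilent 4×180K protein-binding microarrays. Detection used antibodies against each partner (one per run). Binding z-scores rest on regression-normalized fluorescence, with random background probes as the reference.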
# [2] = tested on: RARg:RXRa (NR concentration 270 nM, RXRa partner concentration 90 nM)
# Procedure, shortened: as §1
# [3] = tested on: RARg homodimer (NR concentration 270 nM)
# Procedure, shortened: as §1
# [4] = tested on: RXRa DBDmut IVT, anti-RXR (DBD mutation: RXRa K156A/R161A, NR concentration 90 nM)
# Procedure, shortened: as §1
# [5] = tested on: RXRa homodimer (NR concentration 180 nM)
# Procedure, shortened: as §1
# [6] = tested on: THRa:RXRa (NR concentration 90 nM, RXRa partner concentration 90 nM)
# Procedure, shortened: as §1
# [7] = tested on: THRa homodimer (NR concentration 90 nM)
# Procedure, shortened: as §1
# [8] = tested on: VDR homodimer (NR concentration 270 nM)
# Procedure, shortened: as §1
Sequence,PBM binding z-score [1],PBM binding z-score [2],PBM binding z-score [3],PBM binding z-score [4],PBM binding z-score [5],PBM binding z-score [6],PBM binding z-score [7],PBM binding z-score [8]
CCTACTGGGCCATCAGGTCATTGTTATCAACGTT,2.4,1.8,1.75,0.592,0.877,3.26,3.28,1.99
ACTAGCAGGCCAAGGGTCATTCAAGATTAGTCCG,3.62,4.15,3.24,0.96,4.5,3.12,0.107,2.6
CCGACTGGGGCACAGGTTACCATACTCAGTACGA,1.07,1.02,0.906,-0.122,0.761,0.272,-0.26,-0.0992
ACTATTAGTTGAAACGAGGGCAACCGATAGGTTG,1.25,1.01,1.11,0.84,0.792,3.41,0.358,1.1
TCTCGGAGGACACGAAAGGTCAGATCTCGACATC,4.71,4.58,4.87,1.53,3.65,3.82,1.45,1.13
AGAACGAGGGCAATGAATTGATAGCACGGGTGGC,0.905,1.08,1.27,1.34,0.98,0.765,-0.323,0.621
CGTCAAAGTTCTACTAAGGTAACGTAAAGCACGC,0.428,0.172,0.53,0.53,0.138,3.7,1.49,0.165
ATATGTAGGTCACATCCGGGTCATTCAGGCTATG,4.84,6.67,5.7,2.15,5.28,4.65,2.94,3.78
ATCTTTAGGTAAAAGTTCAGTGAATCCCGAGGAT,2.61,1.69,1.85,1.27,1.57,1.76,0.573,1.63
ATACCAAGGTGATCGTGAGGTCGTTGCTACTAAC,1.88,2.03,0.891,0.967,1.56,3.25,2.43,3.33
AGAGTGAGGTTATTAAGATCAGGGAATTGCGGTC,1.42,1.12,0.991,1.56,1.82,2.12,1.33,1.97
TCTATTAGTTGATTAGTGCAACCGAAACAGCGGA,0.0135,0.467,0.362,0.964,0.333,0.158,0.00829,0.654
ATCTCTAGGTAACCAAGTTCAGTGAGTGCCGAAC,1.55,0.591,0.796,1.34,0.412,1.52,0.776,2.83
CCTCGGAGGACAGAAGGTCAGACCTGTCCGCTTT,3.7,3.17,3.3,0.392,2.08,2.39,-0.0906,0.229
AGAATGAGGTTATACGTAGATCAGGGAAGAAAGT,1.19,1.88,1.24,1.35,2.23,2.23,0.863,0.864
CCTCACGGGTCACGAGGTTATAGCACGACGAGCG,3.79,5.79,5.33,1.43,6.4,3.36,1.24,2.22
AGAACGAGGGCAATGAGTTGAAAGCACGGGTGGC,1.14,1.26,1.51,2.17,1.07,1.22,-0.343,3
CAAACTAGGTCAAGAGGTCATAGTCCGCTTCCCG,5.49,7.6,7.08,2.78,7.48,4.35,2.59,3.82
TCTTCTAGATCAACAGGAGGTTAAGAAAGATCGA,0.617,0.984,0.501,0.855,1.01,0.77,-0.076,-0.175
ATCGAAAGGTCGTGAGGCGAGTATACAGAAAGGC,2.55,4.39,3.91,1.28,5.34,2.49,-0.00887,0.582
ACTTACGGGTCAACGAGGCTATAGCACGCGTATA,3.07,5.01,4.51,2.15,5.06,3.35,0.239,1.55
AGCATGAGGTTAAGATCAGGGAAACAGAATACAT,0.891,2.08,1.62,0.954,2.58,2.66,0.635,0.646
GCTATTAGTTGAAAGGGCAACTGAATGATTCTCG,1.9,1.45,1.31,0.912,1.25,0.832,-0.217,0.256
AGAATGAGCTTATTAAGATCAGGGAATTGCGGTC,-0.66,-0.341,-0.0554,-0.496,-0.0846,-0.273,-0.456,-0.554
TCTAGTTGGTCACAGAGGTCACACACGACGGGTA,4.61,5.8,5.57,1.63,6.43,3.97,2.54,4.18
TCAGACAGGTGAAGATAACTCAGGTACGCAGTCG,0.661,0.712,0.748,1.15,1.13,0.737,0.4,0.623

Sequence,PBM binding z-score [1],PBM binding z-score [2],PBM binding z-score [3],PBM binding z-score [4],PBM binding z-score [5],PBM binding z-score [6],PBM binding z-score [7],PBM binding z-score [8]
TTACCAAGGTGAGCTGAGGTCGTTAATCCAACTC,1.49,0.963,0.731,-0.172,1.12,4.42,1.8,1.33
GCGACTGGGGCATCAGCAGGTTACCATGACTTAA,0.92,0.761,0.815,-0.0631,0.124,0.654,0.00537,-0.549
CATACAGGGTCAGCTAGTCCAGAGTAGGGACGGC,2.88,4.26,4.24,1.65,4.04,2.86,0.757,1.68
TCGAGTAGGTTAGTCGGGGCATTGAGCCAACATA,0.349,-0.11,0.0255,0.159,-0.18,1,-0.457,-0.0737
CGGCCAAGGTCATAGGAGGTCAGTGAAGACAGAT,5.15,6.78,7.19,3.51,6.42,5.33,2.88,4.3
CCTACAGGGCCATCAGGTCATTGATATCAACGTT,2.75,2.63,2.35,0.562,1.63,3.26,2.79,1.45
CCTATTAGGTGACCATAAGGGCAACCGAAGCTCG,2.13,2.09,1.22,-0.22,1.08,2.64,1.52,0.127
CCGACTGGAGCAAAGGTTACCATACTCAGTACGA,2.17,1.89,1.29,0.545,2.57,1.39,0.122,0.17
ATCGAAAGGTCGAGGTGCGTATAGAGAAAGGGAA,2.47,4.3,4.33,0.96,4.37,1.77,-0.562,0.304
CGTAGTTGGTCAGGAGGTCACACACCGGATATGA,4.25,5.01,4.39,0.895,4.57,3.46,2.18,3.08
TGTCAAAGTTCAAAGCTAACGTAAGTATCCACAC,3.48,5.47,5.72,4.37,4.59,1.76,-0.21,3.56
ATCTCTAGGTAACAAGTTCAGTGACAGAGAGGAC,1.97,1.58,1.52,0.868,0.971,1.49,1.14,2.97
TCTTGTAGTTCAAAGGTTAAGAAAGCCGAAGCCT,2.54,4.81,2.39,2.69,6.78,2.53,-0.0884,1.9
TCATATAGGTAAATGTTAGGTGAAAGTCCGATCT,0.881,0.623,0.326,2.12,1.09,2.51,1.58,0.982
GGAACGAGGGTAAAGTTGATAGCATCTGTCGACG,0.332,0.683,0.562,0.929,0.974,0.383,-0.45,0.411
TAGCCTAGGTCATTCAGGGGCCAGTATTGAAAGC,3.3,6.04,4.51,2.08,2.72,3.47,0.833,2.03
CGTTAAAGTTCAAGGTAACGTAACAGAAAGCAGC,3.54,4.91,5.74,4.35,3.98,2.78,1.23,3.34
ATCGAAAGGTCGAGGTGAGTATGGAGAAAGGGAA,2.76,4.21,4.51,0.698,4.17,2.84,0.743,0.435
ACTCGGAGGACAAAGGCCAGAGCTACGCCAGTGA,0.873,0.907,1.26,0.472,-0.212,0.389,-0.475,-0.537
CGTCCAAGGTCAGAAAGGTCAGTGAATGCCGAGT,5.58,6.18,6.89,3,5.59,4.14,2.3,4.66
GCTATTAATTGAAAGGGCAACCGAATGATTCTCG,1.96,0.91,1.26,0.65,0.421,0.301,-0.3,0.758
TCTATTTGGTCAAAGGTCACACACTCGAAATGCG,5.34,7.07,6.16,2.49,7.9,4.24,2.77,2.96
CTCTAAAGGTCGGTTGAGGTGAGTATACGGATAA,2.4,3.06,3.15,1.52,2.44,5.16,1.17,0.546
TAGCCTAGGTCAGATCAGGCCAGTATACGCTATA,2.07,2.81,3.44,-0.202,1.41,4.36,0.219,-0.305
CCTGCTAGGTCAATGGCCAGCTAAAGCAGCTCGC,2.64,3.43,3.65,1.05,1.79,1.98,0.178,-0.525
TCTATTAGTTGAAGGGCTACCGACGAGTCCGTTT,0.0763,0.0303,0.0781,1.63,0.354,-0.151,-0.0569,1.04
